Out of some 310,000 compounds screened, about 11,000 (3.5%) were called active. Roughly 8% stayed inconclusive and do not appear here. Calls follow the shape of the dose curve; as a rule, active = well fitted inhibition curve with a large enough effect; inconclusive = small, poorly fitted or top-dose-only effect, or effect the other way; inactive = flat fitted curve, though single readings scatter. The sample as a whole holds a higher share of actives than the screen did.
Test: VP16 counterscreen qHTS for inhibitors of ROR gamma transcriptional activity;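 also: Gal4-VP16 expression switched on by copper sulfate through the metallothionein promoter; nearly all actives have a fitted effect of over 50% in size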
Details: Drosophila S2 Gal4-VP16 UAS-luciferase, luminescence, 20 h; series mostly up to 53.6 µM; activity, negative = inhibition: at the top concentration
% is scaled to controls: 0 for no effect and ±100 for the full control effect; potency is read from the fitted curve at half-maximal effect.

SMILES | activity, negative = inhibition | Potency
O=C(Nc1ccc(C(=O)N2CCCCC2)cc1)c1cccc([N+](=O)[O-])c1 | 19.8% (inactive) | –
Cc1cccc(OCc2ccc(C(=O)Nc3ccc(F)cc3)cc2)c1 | -0.168% (inactive) | –
CC(C)c1c(C(=O)N/N=C/c2ccc(-c3ccccc3)cc2)nnn1-c1nonc1N | -8.19% (inactive) | –
CN(C)S(=O)(=O)c1ccc(NC(=O)N2CCOCC2)cc1 | -9.25% (inactive) | –
O=C(O)c1ccccc1CSc1nc2ccccc2s1 | -13.2% (inactive) | –
COc1ccc(NC(=O)CCCC2CCCCC2)c(OC)c1 | 9.83% (inactive) | –
O=C(Nc1ccccc1Cl)/C(Cl)=C(\Cl)S(=O)c1ccccc1 (stereo unspecified) | – | 0.794 µM (active)
COc1ccccc1N1CCN(C(=O)CCS(=O)(=O)c2ccc3c(c2)NC(=O)C(C)S3)CC1 (stereo unspecified) | -26.4% (inactive) | –
COc1cc(C(=O)NCc2nnc(SCC(=O)c3ccc(Cl)cc3)o2)cc(OC)c1OC | -6.58% (inactive) | –
CS(=O)(=O)N1CCN(CC(=O)NC2CCCC2)CC1 | -4.75% (inactive) | –
O=C(CCc1ccccc1)NNC(=O)c1ccc(Br)cc1 | 2.7% (inactive) | –
CCCC(C)c1nnc(NC(=O)C2CC(=O)N(c3ccc(OCC)cc3)C2)s1 (stereo unspecified) | 4.36% (inactive) | –
O=C(O)c1ccc(/C=N/NC(=S)NCc2ccccc2)cc1 | -14.7% (inactive) | –
Cc1cc(O)c(C(=O)/C=C/c2c(F)c(F)c(F)c(F)c2F)c(=O)o1 | -1.97% (inactive) | –
CS(=O)(=O)Nc1cccc(C2=NN(C(=O)c3cccc(F)c3)C(c3cccs3)C2)c1 (stereo unspecified) | 8.13% (inactive) | –
CCOC(=O)C1(CCOc2ccccc2)CCN(Cc2ccc(C#CCCO)cc2)CC1 | -12.6% (inactive) | –
COc1ccc(C2CC(c3ccc(C)cc3)Nc3ncnn32)cc1 (stereo unspecified) | 5.33% (inactive) | –
CC(=O)Nc1cc(C(=O)O)ccc1S(=O)(=O)c1ccc(Cl)cc1 | 1.43% (inactive) | –
COc1ccccc1C(=O)NNC(=O)CCN1C(=O)/C(=C\c2ccccc2)SC1=S | -9.43% (inactive) | –
CCOc1ccc(N2C(=O)CC(N(O)c3ccccc3)C2=O)cc1 (stereo unspecified) | 2.07% (inactive) | –
COc1ccc(CNC(=O)c2ccc(Br)s2)cc1OC | -1.61% (inactive) | –
COc1cc(OC)c(C(=O)NCc2ccc3c(c2)OCO3)cc1OC | 15.5% (inactive) | –

SMILES | activity, negative = inhibition | Potency
CC(=O)c1ccc(N2CCN(C(=O)CCNC(=O)Cn3ccc4ccccc4c3=O)CC2)cc1 | 2.36% (inactive) | –
COc1ccc(Cc2nc3ccc(C(=O)NCC4CCOCC4)cc3o2)cc1OC | 29.3% (inactive) | –
O=C(Nc1cc(N2CCOCC2)ncn1)NC1(C(F)(F)F)Oc2ccc(Cl)cc2O1 (stereo unspecified) | – | 15.8 µM (active)
CC1CCN(C(=S)NC(=O)c2ccccc2Br)CC1 | – | 3.55 µM (active)
Cc1cccc(NC(=S)N2CCCC(c3nc4ccccc4[nH]3)C2)c1 (stereo unspecified) | 5.42% [at 10 µM] (inactive) | –
CC1CCN(C(=O)c2ccccc2NC(=O)Cc2ccccc2)CC1 | 24.1% (inactive) | –
CCn1c(=O)cc(O)c2ccccc21 | -4.77% (inactive) | –
COc1ccc(-c2csc(Nc3ccc(O)cc3)n2)cc1 | – | 12.6 µM (active)
O=C(Nc1ccccc1C(F)(F)F)N1CCCC1c1cccnc1 (stereo unspecified) | -1.56% (inactive) | –
COc1ccc(C2c3[nH]c4ccccc4c3C[C@H]3C(=O)N(CC(C)C)CC(=O)N23)c(OC)c1 (stereo partly specified) | -0.271% (inactive) | –
COc1ccccc1/C=C/C(=O)NC(=S)N1CCOCC1 | – | 8.91 µM (active)
Cc1cc(C(=O)NNC(=S)Nc2ccccc2C)cs1 | -21.2% (inactive) | –
COc1ccc(OC)c(CCNC(=O)CCn2ccc3cc(S(=O)(=O)N4CCCC4)ccc32)c1 | -2.74% (inactive) | –
Fc1ccc2[nH]c3c(N4CCN(Cc5ccc6c(c5)OCO6)CC4)ncnc3c2c1 | – | 7.08 µM (active)
CCCNC(=O)CCc1c(C)nc2c(c(C)nn2-c2ccc(C)cc2)c1C | -11.2% (inactive) | –
COc1ccc(C(CNC(=O)COc2ccccc2OC)N2CCCCC2)cc1 (stereo unspecified) | -0.743% (inactive) | –
Cc1cc(C)nc(S/C=C/C(=O)c2ccccc2)n1 | – | 3.55 µM (active)
CC1CCCN(S(=O)(=O)c2ccc(-c3ccc(=O)[nH]n3)o2)C1 (stereo unspecified) | -0.807% (inactive) | –
Cc1cccc(C(=O)c2cccc(C)c2)c1 | -10.7% (inactive) | –
COc1cc(NC(=S)NCc2ccc(S(N)(=O)=O)cc2)cc(OC)c1 | 10.1% (inactive) | –
Cc1cc(C)c(NC(=O)CSc2nc3ccncc3[nH]2)c(C)c1 | -3.75% (inactive) | –
Cc1ccc(C(=O)NC23CC4CC(CC(C4)C2)C3)c(Cl)c1 | 23.1% (inactive) | –

SMILES | activity, negative = inhibition | Potency
Cc1cc(-c2ccc(S(=O)(=O)N3CCN(c4cccc(C(F)(F)F)c4)CC3)s2)on1 | -17.3% (inactive) | –
COc1ccc(CNC(=O)C(=O)NCC2OCCN2C(=O)c2ccc(OC)cc2)cc1 (stereo unspecified) | -5.04% (inactive) | –
CC(=O)N1CCCc2cc(S(=O)(=O)N3CCCC(C(=O)NCc4ccc(Cl)cc4)C3)ccc21 (stereo unspecified) | – | inactive
O=C(CC(O)(C(F)(F)F)C(F)(F)F)Nc1ccc(Cl)c(Cl)c1 | – | 5.01 µM (active)
COc1ccc(OC)c(C(C)NC(=S)Nc2ccc(S(=O)(=O)Nc3ncccn3)cc2)c1 (stereo unspecified) | 10.8% (inactive) | –
Cc1c(NC(=O)Nc2ccccc2)cccc1[N+](=O)[O-] | 23.5% (inactive) | –
Brc1ccc2nc(N3CCCC3)sc2c1 | -10.3% (inactive) | –
O=C(NC(=S)NC1CCCCC1)c1ccc(Cl)cc1 | -0.126% (inactive) | –
CCOC(=O)c1c(C)nc(-c2ccccc2)nc1NC(=O)C(C)C | 17% (inactive) | –
Cc1c(CNCCc2ccccc2)c(C(=O)O)c(C)n1-c1ccccc1 | 20.5% (inactive) | –
Cc1ccc(-n2c(C)nnc2SCC(=O)NC2CC2)cc1 | 1.94% (inactive) | –
CC1CCN(C(=O)/C(=C\c2ccccc2)NC(=O)c2ccccc2)CC1 | 4.98% (inactive) | –
CCCNC(=O)c1cnc(-c2ccccc2)nc1-c1ccccc1 | 14.3% (inactive) | –
O=C(Nc1nnc(C2=COCCO2)o1)c1ccc([N+](=O)[O-])s1 | – | 3.16 µM (active)
O=C(CN(Cc1ccc(Br)cc1)S(=O)(=O)c1ccccc1)NCc1ccncc1 | -8.26% (inactive) | –
CCCNC(=O)COc1coc(CN2CCN(Cc3ccccc3)CC2)cc1=O | -4% (inactive) | –
Cc1ccc(C(=O)N/C(=C\c2cn(S(=O)(=O)N(C)C)c3ccccc23)C(=O)N2CCCC2)cc1 | -3.97% (inactive) | –
COc1cc(CN2CCC(n3nccc3NC(=O)CCCc3ccccc3)CC2)ccc1O | 7.71% (inactive) | –
Cc1cc(C)cc(NC(=O)C2CCCN2S(=O)(=O)c2cccc3cccnc23)c1 (stereo unspecified) | 0.608% (inactive) | –
NCCCCCC(=O)N/N=C/c1ccc2nccnc2c1 | 4.99% (inactive) | –
CCOc1ccc(NC(=O)C(C)N2C(=O)c3ccccc3C2=O)cc1 (stereo unspecified) | -3.04% (inactive) | –
COc1ccc2c(c1OC)C(=O)N(c1ccc(O)cc1)C2 | 1.37% (inactive) | –

SMILES | activity, negative = inhibition | Potency
CCN(Cc1ccncc1)C(=O)c1cccc(S(=O)(=O)N2CCOCC2)c1 | -0.785% (inactive) | –
O=C(NC(=S)Nc1ccc(Cl)cc1Cl)C1CC1 | – | 5.62 µM (active)
COc1ccccc1Oc1ccc(S(=O)(=O)Nc2cccnc2)cc1 | – | 17.8 µM (active)
COc1ccc(CNC(=O)Cc2ccc(-c3ccccc3)cc2)cc1OC | 10.3% (inactive) | –
O=S(=O)(NC1CCCCC1N1CCC(O)CC1)c1ccc(Cl)cc1 (stereo unspecified) | -8.83% (inactive) | –
CCCc1nnc(NC(=O)CCC(=O)N2CCN(S(=O)(=O)c3ccc(OC)cc3)CC2)s1 | -5.49% (inactive) | –
Cc1nn(-c2ccccc2)c2c1c(C)c(CCC(=O)NCC1CCCO1)c(=O)n2C (stereo unspecified) | -5.19% (inactive) | –
Clc1nc(NC2CCCC2)nc(N2CCOCC2)n1 | 2.03% (inactive) | –
O=S(=O)(c1cccc(-c2nnc3n2CCCCC3)c1)N1CCOCC1 | -5.04% (inactive) | –
COc1cc(/C=N/O)cc(Br)c1OS(=O)(=O)c1ccc(C)cc1 | – | 11.2 µM (active)
Cc1ccc(N/C=C/C(=O)c2ccccc2)cc1C | -55.9% (inactive) | –
COc1cc(NC(=O)CSc2ccc(-c3cccnc3)nn2)cc(OC)c1 | -0.546% (inactive) | –
C=CCNC(=S)NNC(=O)c1ccc(Br)o1 | -22.5% (inactive) | –
CCOC(=O)c1ccccc1NC(=O)CSc1nc2ccccc2c(=O)[nH]1 | -8.12% (inactive) | –
COc1cc(/C=C/C(=O)O)cc(S(=O)(=O)Nc2ccccc2C(=O)NCCc2ccccc2)c1OC | -14% (inactive) | –
CCc1ccc(Oc2coc3cc(O)ccc3c2=O)cc1 | -19.5% (inactive) | –
CN(C)c1ccc(/C=C/C(=O)c2ccc(O)cc2)cc1[N+](=O)[O-] | – | 5.01 µM (active)
CCN(CC)c1ccc(/C=N/NC(=O)c2cnccn2)c(O)c1 | – | 5.62 µM (active)
CCN1CCN(C(=O)C2CCN(S(=O)(=O)c3cc(Cl)ccc3Cl)CC2)CC1 | 4.33% (inactive) | –
CC1=C(C(N)=O)C(c2ccc(F)cc2)n2nc(CCCO)nc2N1 (stereo unspecified) | 7.17% (inactive) | –
c1ccc(-c2nc(NCc3ccco3)c3ccccc3n2)cc1 | -86.1% (inactive) | –
CCC(O)CNc1nc(-n2nc(C)cc2C)nc2sc3c(c12)CC(C)(C)OC3 (stereo unspecified) | – | 3.98 µM (active)

SMILES | activity, negative = inhibition | Potency
Cc1cc(C)cc(N(CC(=O)NC2CCCC2)C(=O)CCC(=O)Nc2cc(C)on2)c1 | -10.9% (inactive) | –
CCNC(=S)N(CCN(CC)CC)Cc1cc2cc3c(cc2[nH]c1=O)OCCO3 | 6.76% (inactive) | –
Cc1cc(C)n(CC(O)COc2ccc(C(C)(C)C)cc2)n1 (stereo unspecified) | 2.58% (inactive) | –
Cc1cccc(NC(=O)c2cccc(C(=O)Nc3cccc(C)c3C)n2)c1C | 19% (inactive) | –
Cc1nnc(NC(=O)Nc2ccc(Cl)c(Cl)c2)s1 | 1.23% (inactive) | –
CCN(CC)S(=O)(=O)c1ccc(N2CCN(C)CC2)c(NC(=O)Nc2ccccc2F)c1 | -4.65% (inactive) | –
Cc1ccc(NC(=S)NC2CCCC2)cc1 | – | 11.2 µM (active)
O=C(c1cc(-c2ccc(O)cc2)on1)N1CCOCC1 | -27.7% (inactive) | –
CC1CCCCN1C(=O)CCS(=O)(=O)Cc1ccccc1 (stereo unspecified) | 1.9% (inactive) | –
Cc1ccc(C(=O)CSc2nnc(Cn3nnc4ccccc43)n2C)cc1 | 15.3% (inactive) | –
CCCCNC(=O)CCn1c(=S)[nH]c2cc3c(cc2c1=O)OCO3 | -11.1% (inactive) | –
CN(Cc1ccccn1)Cc1nc(-c2ccc(Cl)cc2)no1 | -9.46% (inactive) | –
COc1cc(/C=C/C2=CC(C)(C)NC(=S)N2)cc(OC)c1OC | – | 12.6 µM (active)
O=C(Cc1csc(Nc2nc(=S)[nH]c3ccccc23)n1)NCCCN1CCN(c2cccc(Cl)c2)CC1 | – | 7.08 µM (active)
CCCOc1ccc(C(=O)NCCc2ccccc2)cc1 | – | 14.1 µM (active)
CCOC(=O)N1CCC(N2Cc3cccc(C(=O)Nc4ccc(S(=O)(=O)N(CC)CC)cc4)c3C2=O)CC1 | -6.58% (inactive) | –
Cc1cc(C)c2nc(N(CCN(C)C)C(=O)/C=C/c3cccs3)sc2c1 | -16.5% (inactive) | –
S=C1NC(c2ccccc2)=NCN1c1ccc(Br)cc1 | – | 20 µM (active)

Source: PubChem BioAssay AID2546 (National Center for Advancing Translational Sciences (NCATS), 2010)
